BJeLR viability = kills HRASV12-expressing BJeLR cells; BJeLR (HRASV12) viability, CellTiter-Glo ATP luminescence, 48 h; inhibition, % (no concentration beside the values); 0.17% of 300,000 active; AID 1554; in the data active = inhibition above about 50%; inconclusive = no clear call, values can overlap the other calls
MazEF act = activators of E. coli MazEF toxin-antitoxin RNase; FAM/BHQ RNA-DNA oligo cleavage fluorescence, 5 h; P0AE70; 0.32% of 350,000 active; activation, % at 20 µM; in the data active = activation above about 50%
Target sequence (P0AE70 whole entry, looked up): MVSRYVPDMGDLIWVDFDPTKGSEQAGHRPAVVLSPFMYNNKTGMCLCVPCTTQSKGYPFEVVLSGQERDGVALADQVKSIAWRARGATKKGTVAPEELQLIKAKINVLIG
Vc quorum ag = induces V. cholerae light production without autoinducers | V. cholerae BH1578 lux reporter, luminescence, 6 h | activation, % at 18.7 µM | 0.16% of 350,000 active; in the data active = activation mostly above about 9.7%, no sharp cut-off; inconclusive = no clear call, values can overlap the other calls; inactive = mostly below about 3.7%
DUSP3 inh = blocks human VHR1 dual specificity phosphatase; P51452; recombinant VHR phosphatase, pNPP absorbance; inhibition, % at 13.3 µM; 0.52% of 290,000 active; in the data active = inhibition above about 50%
Target sequence (P51452 whole entry, looked up): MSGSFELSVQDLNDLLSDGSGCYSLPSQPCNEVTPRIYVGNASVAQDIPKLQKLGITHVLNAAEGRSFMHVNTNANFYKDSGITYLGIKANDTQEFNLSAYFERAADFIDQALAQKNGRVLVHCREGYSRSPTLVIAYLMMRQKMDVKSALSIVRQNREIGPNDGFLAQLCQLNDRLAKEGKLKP
SARS 3CLpro inh = SARS-CoV 3CLpro protease inhibition; P0C6X7; recombinant SARS-CoV 3CLpro, quenched FRET peptide cleavage; inhibition, % at 6 µM; 0.14% of 290,000 active; AID 1706; in the data active = inhibition above about 12%
PfHsp40 yeast = rescue of PfHsp40-mediated yeast toxicity. AID 504582. 0.68% of 340,000 active. growth rescue, % at 12.5 µM. S. cerevisiae expressing PfHsp40, growth rescue, ATP luminescence; in the data active = growth rescue above about 28%, passing the limit was not always enough; inconclusive = no clear call, values can overlap the other calls;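 note: yeast W303a lacking pdr1 and pdr3 grown in galactose medium; growth measured after three days at 30 °C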
* hit, by the source's call; i = inactive; ? = inconclusive; . = no result given; + = active, no number; ! = a repeat was not active. In the library only some 1.7% were active in any assay of this set; here they are far more common.

SMILES | BJeLR viability | MazEF act | Vc quorum ag | DUSP3 inh | SARS 3CLpro inh | PfHsp40 yeast
O=C(c1cc2ccccc2o1)N(Cc1ccco1)Cc1cccs1 | 7.5 | -9.7 | i | . | . | 164.8*
COc1cc(C(=O)NCC2(c3ccccc3)CCCC2)cc(OC)c1OC | 15.6 | 2.4 | 0.0 | 9.2 | -6.7 | -1.2
COc1ccc(-c2cc(C(=O)N3CCN(c4ncccn4)CC3)c3ccccc3n2)c(OC)c1 | 1.2 | -12.9 | -0.3 | 1.7 | 3.9 | ?
CCOC(=O)C1C(=O)C=C(/C=C/c2ccc(N(C)C)cc2)CC1c1ccccc1 (configuration not stated) | 3.4 | 106.0* | -0.4 | 9.0 | -4.0 | -0.9
Cc1cc(C)nc(SCC(=O)c2ccc(F)cc2F)n1 | 2.8 | 3.5 | 0.8 | 7.4 | -7.6 | -1.5
CC(C)(C)NC(=O)C(c1ccncc1)N(Cc1cccs1)C(=O)Cn1nnc(-c2ccc(F)cc2)n1 (configuration not stated) | 7.5 | -3.7 | 0.3 | 52.9* | -2.7 | -0.2
Cc1ccc(-c2cc(-c3cccc(F)c3)n[nH]2)c(O)c1 | -13.5 | -3.5 | i | 14.5 | 3.8 | 65.6*
Nc1nonc1C(=O)N/N=C/c1cc(Br)ccc1O | -5.3 | -87.0 | . | -11.9 | -0.6 | 167.9*
C=CCNC(=O)c1n[nH]c2c1CC(C(C)(C)CC)CC2 (configuration not stated) | . | 1.6 | -0.6 | . | . | 96.2*
N=c1c[n+](N2CCOCC2)[n-]o1 | -0.1 | 352.8* | i | -3.0 | -1.2 | -0.9
COc1cccc(OC)c1C(=O)OCC(=O)NC1CCCCCC1 | . | 3.4 | i | . | . | -0.1
O=C(NCc1cccc(CNC(=O)C(=O)NCC2CCCO2)c1)C(=O)NCC1CCCO1 (configuration not stated) | -2.6 | 11.4 | 227.4* | 25.1 | 0.3 | -1.7
Nc1ccc(C2(c3ccc(N)cc3)C(=O)Nc3ccccc32)cc1 | -2.7 | -0.6 | -3.2 | 52.7* | -0.4 | -1.4
CN=Cc1nc(-c2ccccc2)oc1O | -2.0 | -6.4 | 0.7 | 4.2 | 1.9 | -1.5
COc1cccc(CN2CC(C(=O)N3CCCCCCC3)CCC2=O)c1 (configuration not stated) | 5.6 | 10.4 | 3.1 | -31.1 | -0.7 | -1.0
CCc1nc(SCc2nc3ccccc3[nH]2)c2oc3ccccc3c2n1 | -7.5 | 2.1 | i | 19.0 | 2.8 | 41.5*
COc1ccc(N(CC(=O)N/N=C/c2cccnc2)S(=O)(=O)c2ccccc2)c(OC)c1 | -10.5 | 5.3 | i | 52.8* | -2.2 | -0.7
CCC(C(=O)Nc1nccs1)(C(F)(F)F)C(F)(F)F | -2.8 | 2.0 | i | 22.1 | -4.4 | 1.4
Cc1ccccc1NC(=O)Cc1nc(COC(=O)C(C)C)cs1 | -1.2 | 6.1 | i | 10.5 | -3.2 | 1.4
CCCCc1ccc(S(=O)(=O)NC(=O)C2(C)CCN2C(=O)C/C=C/c2ccccc2)cc1 (configuration not stated) | . | . | i | . | . | .
COc1ccc(CNC(=O)C2CCN(C(=O)N3CCOc4ccc(C)cc43)CC2)cc1 | . | -2.2 | . | 50.8* | 4.9 | -0.4
O=C1c2ccccc2NC(c2ccc(-c3cccc(F)c3)o2)N1O (configuration not stated) | . | -5.9 | i | . | . | 108.7*
Cc1ccc(Nc2nc(CSc3nnc(-c4ccncc4)n3C)cs2)cc1 | 9.3 | 5.6 | -0.7 | 58.3* | 2.7 | -0.2
COc1cccc(CCC(=O)Nc2cccc(S(=O)(=O)N3CCCC3)c2)c1OC | . | 2.3 | -0.4 | . | . | -0.6
O=c1oc(/C=C/c2ccc([N+](=O)[O-])s2)nc2ccccc12 | 25.1 | 183.0* | i | -3.8 | 1.7 | -0.9
SMILES | BJeLR viability | MazEF act | Vc quorum ag | DUSP3 inh | SARS 3CLpro inh | PfHsp40 yeast
N#Cc1ccc(CN2CCN(C(=O)c3cn(Cc4ccccc4)nc3-c3cccnc3)CC2)cc1 | . | 6.1 | i | . | . | -0.3
O=C(c1ccc(Cl)cc1)N1CCCCC(Cl)C1=O (configuration not stated) | -8.1 | -2.2 | -0.7 | 11.0 | -2.3 | 0.0
ClCCN(CCCl)c1ccc(C=NNc2ncccn2)cc1 | . | 7.4 | -0.8 | . | . | 35.3*
FC(F)(F)c1cnc(N2CCN(C(=S)NCc3ccccc3)CC2)c(Cl)c1 | -11.5 | 9.4 | -0.4 | 17.9 | 3.5 | 77.1*
C/C(=N\Nc1ccc2nncn2n1)c1ccccn1 | 62.5* | 4.2 | -0.1 | 21.3 | -2.9 | .
Nc1nc(SCC(=O)Nc2ccc([N+](=O)[O-])cc2)[nH]c(=O)c1NC(=O)c1ccc(Br)o1 | -3.7 | 3.5 | -0.4 | 9.7 | 5.3 | -0.1
COc1ccccc1N1CCN(C2CCCN(C(=O)c3cc(C(C)C)on3)C2)CC1 (configuration not stated) | . | -1.8 | -0.3 | . | . | .
COCCNC(=O)C1(C)CCCN(C(=O)c2ccc(OC)cc2OC)C1 (configuration not stated) | . | . | i | . | . | .
O=C(NC1CC1)c1ccccc1 | . | 6.9 | i | . | . | .
CC1=C[C@H]2OC(=O)[C@@H](C)[C@H]2C[C@@H]2[C@H]1C[C@@H](O)[C@@]2(C)O | -4.1 | 7.9 | 0.6 | -4.1 | . | 39.2*
C=CC[C@@H](Cc1ccc(F)cc1)C(=O)OC[C@H]1CCCN1C(=O)[C@@H](CC=C)CC(=O)N[C@H](CO)Cc1ccccc1 | . | -7.6 | i | . | . | 14.6
CCOc1ccc(N2CC(C(=O)NCCCc3ccccc3)CC2=O)cc1 (configuration not stated) | . | -17.1 | i | . | . | -1.1
CC(=O)N1c2ccc(S(=O)(=O)NCC3CCC(C(=O)NCc4ccco4)CC3)cc2CC1C (configuration not stated) | 7.1 | 6.9 | i | -17.2 | -3.2 | 1.9
O=C(NCCCc1ccccc1)c1ccc(-n2cncn2)c([N+](=O)[O-])c1 | 8.5 | 7.1 | i | . | . | -0.2
Oc1ccc(N=Nc2ccc3c(c2)OCCO3)c(O)c1 | 9.1 | -7.6 | i | 19.1 | 0.4 | -0.6
Cc1cc(C(=O)N/N=C/c2cccc([N+](=O)[O-])c2)c2ccccc2n1 | 0.1 | 5.8 | -0.3 | -1.5 | -2.0 | 33.7*
CCc1nnc(NC(=O)CSc2ncnc3scc(-c4ccc(C)cc4)c23)s1 | 2.9 | 85.7* | -0.3 | 18.9 | 0.2 | -0.3
O=C1C(=Cc2ccco2)C(=O)c2ccccc21 | -7.4 | -9.2 | -0.6 | -7.9 | 0.7 | -1.0
CC1NC(=O)c2cccnc2-n2c1nc1cc(F)c(F)cc1c2=O (configuration not stated) | . | 3.1 | i | . | . | .
Cc1ccc(CSc2nnc(-c3ccncc3)n2C)cc1 | -2.3 | 0.0 | -0.4 | 35.8 | 4.5 | -0.4
COc1cccc(CC(=O)NC2CCCN(Cc3ccc(Cl)cc3)C2)c1 (configuration not stated) | -4.3 | 2.2 | 19.3 | 53.3* | -3.2 | -0.4
COc1ccc2cc(C[C@@H]3CC[C@@H](CNC(N)=O)O3)ccc2c1 | . | 6.1 | -1.1 | . | . | 38.3*
COc1ccc(C(C(=O)NCC2CCCO2)N(C(=O)CNC(=O)c2ccco2)c2cc(C)ccc2C)cc1OC (configuration not stated) | 2.2 | -1.9 | i | 52.9* | -2.1 | 0.8
COc1cc([N+](=O)[O-])cc(/C=N/NC(=O)c2cncc(Br)c2)c1O | -14.5 | -7.4 | i | 44.7 | -1.4 | 779.7*

Bioassay records as filed in PubChem.
